Assay outcomes deposited in PubChem BioAssay by National Center for Advancing Translational Sciences (NCATS).
A selection: hits, their analogues and other compounds. The true share with any hit is near 21%.
CHX counter = counter-screen for Shiga toxin inhibitors: cycloheximide protein synthesis inhibition. cell reporter, cycloheximide protein synthesis inhibition counterscreen. max response, %. hit rate 12% among 300,000. AID 2314; in the data active = max response mostly above about 13%, no sharp cut-off; inactive = mostly below about 14%; note: read at 38.3 µM for the half of the compounds with a filed dose; 0% is about no effect
NS1 inh = influenza NS1 inhibition. Potency, µM (top dose mostly 46.1 µM), for inactives: at the top dose activity, positive = more growth. hit rate 0.4% among 270,000. AID 2326; calls by dose curve; note: potency is the fitted concentration of half-maximal effect; actives are rising curves; nearly all actives have a fitted effect of over 50% in size
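S. cerevisiae expressing influenza A NS1, grown in glucose, washed, then diluted 1:100 into pH 6.0 -URA galactose medium with 23 nl compound. Growth recovery read as OD600; NS1-free strain serves as control.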
Pf growth 96h = P. falciparum growth inhibition at 96 hours; P. falciparum luciferase reporter growth, 96 h; Potency, µM (series often up to 28.7 µM), for inactives: top-dose activity change, negative = inhibition, actives largely listed as inhibitors; hit rate 6.9% among 320,000; note: potency is the fitted concentration of half-maximal effect; % is set by controls: 0 for no effect and ±100 for the full control effect
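Luminescence readout: decreased luciferase signal marks inhibited growth of reporter-expressing P. falciparum in infected red cells (2% hematocrit, 0.05% parasitemia final), exposed to compound two generations (96 h, 37 C, 5% CO2).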
Pf growth 48h = P. falciparum growth inhibition at 48 hours (one generation) | P. falciparum luciferase growth in erythrocytes, 48 h | Potency, µM (highest dose often 28.7 µM), for the others: at the highest dose activity change, negative = inhibition, usual class: inhibitors | hit rate 5.9% among 310,000 | AID 504832; note: potency is the fitted concentration of half-maximal effect; % is set by controls: 0 for no effect and ±100 for the full control effect
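A one-generation exposure of luciferase-tagged malaria parasites in RPMI 1640/Albumax erythrocyte culture, 37 C and 5% CO2. Inhibition is inferred from decreased luminescence after adding detection reagent.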
Shiga inhibitor = blocks Shiga toxin action in Vero cells; inhibition, % at 38.7 µM; AID 2315; hit rate 9.2% among 290,000; Vero cells, Shiga toxin protein synthesis inhibition reporter; in the data active = inhibition mostly above about 28%, no sharp cut-off; inactive = mostly below about 43%; note: 0% is about no effect
Giardia FBPA inh = blocks Giardia fructose-bisphosphate aldolase activity; A8B2U2; purified Giardia FBPA; Potency, µM (series often up to 59.6 µM), for inactives: at the highest dose activity, negative = inhibition, hits mostly inhibitors; hit rate 0.71% among 290,000; note: potency is the fitted concentration of half-maximal effect; % is set by controls: 0 for no effect and ±100 for the full control effect; nearly all actives have a fitted effect of over 55% in size
Target sequence (A8B2U2 whole entry, looked up): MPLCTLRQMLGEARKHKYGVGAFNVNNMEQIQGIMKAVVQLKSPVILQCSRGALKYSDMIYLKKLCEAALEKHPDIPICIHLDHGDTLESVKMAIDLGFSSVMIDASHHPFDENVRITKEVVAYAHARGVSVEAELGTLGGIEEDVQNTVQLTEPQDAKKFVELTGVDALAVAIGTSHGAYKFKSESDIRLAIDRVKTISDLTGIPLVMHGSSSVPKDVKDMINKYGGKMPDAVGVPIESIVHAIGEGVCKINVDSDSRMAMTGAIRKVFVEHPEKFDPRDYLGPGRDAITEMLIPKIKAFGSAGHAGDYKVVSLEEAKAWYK
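40 nM FBPA preincubated 10 min at RT with compound (up to 57.5 uM final), then substrate plus GAPDH/TPI/NAD/arsenate coupling and diaphorase/resazurin added. Fluorescence read after 20 min at RT, 525/598 nm.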
The depositor's hits bear a star; ? = inconclusive; nt = not tested or not shown; + = active, no number; [ ] = another dose, or the depositor's remark. Unless noted, calls come from the whole dose curve; as a rule, active = well fitted curve in the direction sought with a large enough effect; inconclusive = small, poorly fitted or top-dose-only effect, or another doubt; inactive = no such curve, though single readings can be large; an effect the other way counts as inactive or inconclusive.

SMILES	CHX counter	NS1 inh	Pf growth 96h	Pf growth 48h	Shiga inhibitor	Giardia FBPA inh
CCN1C(=O)[C@H]2[C@H]3[C@H](O)[C@H](O)C/C(=N/NC(=O)OCc4ccccc4)[C@H]3CC[C@@H]2C1=O	nt	nt	nt	nt	nt	-0.4%[12.9 µM]
C[C@@H]1OC(OC2C(OC3CC[C@@]4(C)C5CC=C6C7CC(C)(C)CC[C@@]7(C(=O)O)CCC6(C)C5(C)CCC4[C@]3(C)CO)OCC(O)C2O)C(O)C(O)C1O (some centres not stated)	nt	nt	nt	nt	nt	-0.5%
COc1ccc(CCN2CC(C(=O)OCC(=O)Nc3c(C)nn(-c4ccccc4)c3C)CC2=O)cc1OC (configuration not stated)	nt	nt	-2.3%	?	nt	nt
COc1ccccc1C1c2ccc3ccccc3c2Oc2ncn(CCCO)c(=N)c21 (configuration not stated)	-8.4	-2.3%	2.62µM*	7.38µM*	-19.4	0.6%
Nc1ncnc(Nc2ccc(F)cc2)n1	9.6	4.7%	6.3%	9.2%	30.8	2.8%
Cc1nc(NC(=O)c2ccco2)sc1-c1csc(Nc2ccc(Cl)cc2)n1	0.7	?	9.28µM*	9.28µM*	-4.2	0.4%
Cc1cccc(NC(=O)CCc2c(C)nn(-c3ccc(N4CCOCC4)nn3)c2C)c1	23.0*	-14.3%	?	42.4%	40.5*	11.1%
O=C(OCCN1CCCCC1)c1ccc(O)cc1	22.7*	14.1%	nt	6.4%	19.0	2.6%
Cc1ccccc1OCCC(=O)OCC(=O)Nc1ccc2[nH]c(=O)[nH]c2c1	nt	nt	23.6%	1.9%	nt	nt
CCOC(=O)C1CCN(S(=O)(=O)c2ccc(CNC(=O)c3ccccc3)s2)CC1	-2.5	-8.7%	-13.2%	-7.6%	-1.5	0.5%
CSc1ccc(/C=N/NC(=O)CN2CCN(Cc3ccccc3)CC2)cc1	5.9	2.8%	-11.3%	-1.9%	3.1	4.8%
Cc1ccc(NC(=O)C(NC2CCCc3ccccc32)c2ccccc2)cc1Cl (configuration not stated)	26.0*	-20.8%	?	?	14.6	?
COC(=O)CC1c2ccccc2C(Cc2ccc3c(c2)OCO3)=C(C)N1C(=O)OC (configuration not stated)	nt	nt	nt	nt	nt	-2.1%
O=C(NCC(=O)N1CCN(S(=O)(=O)c2ccccc2)CC1)c1ccc2ccccc2c1	nt	nt	-14.2%	10.3%	nt	nt
COc1ccccc1N1CCN(C(=O)c2ccc(-c3ccc(Cl)cc3)o2)CC1	nt	nt	11.7µM*	?	nt	nt
CCCC[C@@H]1C[C@H]1[C@@H](NC(=O)c1cccs1)c1ccc(Cl)cc1	-3.2	-56.4%	9.28µM*	?	-12.6	-4.4%
CSCCC(NC(=O)c1ccccc1)C(=O)N1CC=C(c2ccccc2)CC1 (configuration not stated)	10.6	-15.1%	?	9.28µM*	10.7	nt
CCOC(=O)C1(CC2CCCCO2)CCN(S(=O)(=O)c2ccsc2)CC1 (configuration not stated)	13.0*	-4.1%	-17.0%	-11.1%	23.1	1.4%
COc1ccccc1NC(=O)CSc1nnc(NC(=O)c2ccco2)s1	-4.2	-0.9%	-0.7%	-3.2%	-2.7	nt
C[C@@H](C(=O)N1CCN(Cc2ccc3c(c2)OCO3)CC1)n1nnc2ccccc2c1=O	-3.9	10.7%	17.7%	-6.5%	1.1	-5.8%
COc1cccc(NC(=O)CCc2c(C)nn(-c3ccc(N4CCOCC4)nn3)c2C)c1	10.6	-6.4%	-9.5%	15.1%	22.9	4.7%
Cc1ccnc(SC2CC(=O)N(c3ccc(F)cc3)C2=O)n1 (configuration not stated)	-3.2	8.8%	-10.9%	6.9%	-14.4	-6.0%
Cc1ccc(Nc2ncc3c(n2)CC(C)(C)CC3=O)cc1	34.0*	-5.0%	2.2%	105.0%	118.5*	15.8%
CCOc1ccccc1NS(=O)(=O)c1ccc2oc(=O)ccc2c1	-2.5	0.5%	227.9%	-14.8%	-2.9	3.6%
CN(C)c1ccc(-c2nccc(Nc3ccc(F)cc3)n2)cc1	nt	nt	nt	nt	nt	-26.4%
Cc1ccc2c(c1)cc(CN(Cc1ccco1)C(=O)COc1ccccc1)c1nnnn12	26.5*	-11.6%	-19.7%[5.75 µM]	?	65.4*	-0.4%
Cn1c(CCNC(=O)c2ccccc2F)nnc1SCC(=O)Nc1nncs1	-4.8	-3.6%	26.4%	21.2%	-8.0	?
Oc1ccc(Br)cc1C1C=C(c2ccc3c(c2)OCO3)NC(c2cccc(F)c2)N1 (configuration not stated)	33.7*	nt	nt	nt	50.2	nt
